Measurements taken from PubChem BioAssay (NCI).
“And” between values parts separate entries of the source, which are not always exact repeats. Identical values can stand only once. The panel holds about 79,000 compounds, 15% with a hit somewhere; the sample as a whole holds those more often. The source made the active and inactive calls. No stated cut-off is given here; in the data, active means growth inhibition above about 70%; inactive means the rest.

Legend:
[1] = NCI Yeast Anticancer Drug Screen. Data for the rad50 strain (AID 155);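 further: 0% = growth of vehicle-only cultures of the same strain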; conditions: S. cerevisiae rad50 strain growth inhibition, active compounds read high; at 50.0 µM unless noted
Procedure, shortened: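 Genetically altered yeast (DNA repair pathway); compound treatment; growth inhibition vs vehicle ctrl.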

[2] = NCI Yeast Anticancer Drug Screen. Data for the mec2-1 strain (AID 157); conditions: S. cerevisiae mec2-1 strain, active compounds read high; at 50.0 µM unless noted
Procedure, shortened: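 Test agents were screened against the mec2-1 yeast strain, with defined DNA repair or cell cycle alteration. Growth was scored as inhibition against vehicle-only controls.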

[3] = NCI Yeast Anticancer Drug Screen. Data for the sgs1 mgt1 strain (AID 161);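 further: 0% = growth of cultures given vehicle only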; conditions: S. cerevisiae sgs1 mgt1 strain, active compounds read high; at 50.0 µM unless noted
Procedure, shortened: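 Inhibition of yeast growth, normalised to vehicle-treated controls, is reported for a strain bearing genetic alterations in DNA damage repair.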

[4] = NCI Yeast Anticancer Drug Screen. Data for the cln2 rad14 strain (AID 165);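 further: 0% = growth equal to vehicle treated cultures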; conditions: S. cerevisiae cln2 rad14 strain, active compounds read high; at 50.0 µM unless noted
Procedure, shortened: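 Growth of compound-exposed yeast (cln2 rad14 genotype) measured and expressed as inhibition relative to vehicle.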

[5] = NCI Yeast Anticancer Drug Screen. Data for the bub3 strain (AID 167); conditions: S. cerevisiae bub3 mutant strain, active compounds read high; at 50.0 µM unless noted
Procedure, shortened: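 Yeast carrying a defined mutation is treated with each compound, and growth is compared with that of vehicle-exposed cells to give inhibition.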

[6] = NCI Yeast Anticancer Drug Screen. Data for the mlh1 rad18 strain (AID 175); conditions: S. cerevisiae mlh1 rad18 strain growth inhibition, active compounds read high; at 50.0 µM unless noted
Procedure, shortened: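 In this whole-cell yeast screen, a strain with altered DNA damage repair is challenged with compound, and its growth is measured against matched vehicle-treated controls.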

Measured: growth inhibition

N#CC(C(=O)CCC(=O)NCCc1ccccc1)c1nc2ccccc2s1 (stereo unspecified)
inactive: [1] -11.9% | [2] -6.05% | [3] -10.8% | [4] -10.1% | [5] 4.8% | [6] 4.55%

O=C(O)CSc1nc2ccccc2[nH]1
inactive: [1] 3.5% | [2] 1.55% | [3] -36% | [4] -13.9% | [5] -35.4% | [6] 10%

CN1C(=O)N(c2cc(Cl)cc(Cl)c2)C(=N)C1=S
inactive: [1] 7.1% | [2] 1.75% | [3] 17.6% | [4] -3.1% | [5] 32.5% | [6] 37.5%

CCOC(=O)Cn1c(=O)[nH]c(=O)c2c1ncn2Cc1ccccc1
inactive: [1] 32.9% | [2] -2.35% | [3] -3.1% | [4] 13.2% | [5] 30.2% | [6] 25.7%

Cc1nccn1C(/C(=N/O)c1ccccc1)c1ccccc1 (stereo unspecified)
inactive: [1] -0.55% | [2] 10.4% | [3] -0.5% | [4] 13.7% | [5] 10.8% | [6] 3.2%

Nc1nc(N)c2[nH]cnc2n1
inactive: [1] 0.6% and 18.9% | [2] -1.5% and -3.95% | [3] 3.65% and -1.85% | [4] 10.7% and -30.4% | [5] 0.6% and -16.6% | [6] -43.9% and 1.2%

CC12CCC(CC1(Cl)Cl)C2 (stereo unspecified)
inactive: [1] 9.75% | [2] -5.8% | [3] 21.1% | [4] 14.3% | [5] 4.7% | [6] 26.9%

Cc1ccnc(NC(=O)CCc2ccccc2)c1
inactive: [1] -11.8% | [2] -16.8% | [3] -10.3% | [4] -31.7% | [5] -13.2% | [6] -5.85%

CCOC(=O)C1CC1
inactive: [1] -9.65% | [2] -39.5% | [3] 1% | [4] 0.05% | [5] -9.75% | [6] -2.7%

CCCNCCCCCCNc1cc(OC)cc2cccnc12
inactive: [1] 54.9% | [2] 6.05% | [3] 39.7% | [4] 63.4% | [5] 31.9% | [6] 54.3%

CC1=C(C(=O)OC(C)(C)C)C(c2ccc([N+](=O)[O-])cc2)C(C(=O)OC(C)(C)C)=C(C)N1
inactive: [1] 0.2% | [2] -4.9% | [3] 3.85% | [4] 12.2% | [5] -12.8% | [6] 15.4%

Nc1nc2c(c(=O)[nH]1)N(C=O)C(CCNc1ccc(C(=O)NC(CCC(=O)O)C(=O)O)cc1)CN2 (stereo unspecified)
inactive: [1] 5.35% | [2] -12.2% | [3] 2.55% | [4] -12.6% | [5] 9% | [6] 3.25%

C1CSCCSS[C@@H]2CCCCC2SC1 (stereo partly specified)
inactive: [1] -12.8% | [2] -25.1% | [3] -0.55% | [4] -11.9% | [5] -12.1% | [6] -17.1%

Cc1cc[n+]2cc(-c3ccc(/C=N/N=C(N)N)cc3)n(C)c2c1
inactive: [1] 22.9% | [2] 33.9% | [3] 18.7% | [4] 28.9% | [5] -8.75% | [6] 29.9%

N.N.O=P([O-])([O-])C1(P(=O)([O-])[O-])CCCCCN1.[Pt+2]
inactive: [1] 13.6% | [2] 22.4% | [3] -5.05% | [4] 6.25% | [5] 23.7% | [6] 11.2%

S=C(NC1CCCCC1)SSSC(=S)NC1CCCCC1
inactive: [1] -6.7% | [2] -4.65% | [3] -8.05% | [4] 15.2% | [5] -17.4% | [6] 6.8%

CC(=NCCCCN=C(C)c1cc(O)cc(Br)c1O)c1cc(O)cc(Br)c1O.[Co]
inactive: [1] 17.9% | [2] 17.9% | [3] 12.3% | [4] 6.45% | [5] 2.1% | [6] 24.4%

CC(C)(C)OC(=O)CC(NC(=O)OC(C)(C)C)C(=O)NC(C(=O)O)C(O)c1ccccc1 (stereo unspecified)
inactive: [1] -19.4% | [2] -24.9% | [3] -15.3% | [4] -22.9% | [5] -9.45% | [6] -28.6%

CC(=O)c1c(Cl)nnc(-c2ccccc2)c1-c1ccccc1
inactive: [1] -9% | [2] 0.05% | [3] -9.2% | [4] -21.9% | [5] -11.7% | [6] -12.3%

Nn1c(N=Nc2c(O)[nH]c3ccccc23)n[nH]c1=S
inactive: [1] 45.9% | [2] 5.5% | [3] 57% | [4] 15.9% | [5] 6.35% | [6] 23.9%

O=C1N(C2CCCCC2)C(/C=C/c2ccccc2)C1(c1ccccc1)c1ccccc1 (stereo unspecified)
inactive: [1] 22.4% | [2] 0.25% | [3] 3.65% | [4] 19.6% | [5] -6.05% | [6] 4.7%

O=S(=O)(O)c1ccc2c(ccc3ccccc32)c1
inactive: [1] -18.4% and -3.8% | [2] -0.25% and -18.4% | [3] -2.9% and -14.2% | [4] -0.9% and 21.6% | [5] 1.35% and 28.1% | [6] 5.7% and -23.1%

COc1ccc(/C(=N\NC(=S)NN)C(c2ccc(OC)cc2)C2C(=O)Oc3ccccc32)cc1 (stereo unspecified)
inactive: [1] 13.4% | [2] 5.85% | [3] 38.4% | [4] -9.3% | [5] 12.7% | [6] 2.85%

CCN(CCN1CCCCC1)c1ccccn1
inactive: [1] 11% | [2] 1.3% | [3] 11.4% | [4] -35.7% | [5] 7.45% | [6] -10.9%

Cc1cccc2ccc(-c3cc4ccccc4s3)nc12
inactive: [1] -5.95% | [2] -15.1% | [3] -3.1% | [4] -87.6% | [5] -10.2% | [6] -21.1%

NC(CCO)P(=O)(O)O (stereo unspecified)
inactive: [1] 13.3% | [2] -6.05% | [3] -20.2% | [4] -55.7% | [5] 2.05% | [6] -4.6%

COc1ccc(NC(=O)c2ccc(OC)cc2)cc1
inactive: [1] 0.7% | [2] -8.9% | [3] 5.2% | [4] 1.95% | [5] 7.85% | [6] -3.7%

COc1ccc(NC(=S)N/N=C(\C)c2ccccn2)cc1
active: [1] 81.5% | [2] 91.8% | [3] 94% | [5] 80.1% | [6] 84.8%
inactive: [4] 35.4%

S=c1nc2ccccn2c(=S)n1-c1ccccn1
inactive: [1] 33.6% | [2] 23.9% | [3] 27.4% | [4] 0.5% | [5] 24.5% | [6] 57.9%

O=C(O)COc1ccc([N+](=O)[O-])cc1[N+](=O)[O-]
inactive: [1] 20.9% | [2] 14% | [3] 22.4% | [4] 7.95% | [5] 3.95% | [6] 16.6%

CCc1cccc(CC)c1NC(=O)OCCN(CC)CC
inactive: [1] -3.8% | [2] -16.9% | [3] 10.4% | [4] 16.8% | [5] 11.6% | [6] 4.15%

CCOC(=O)/C(Cc1cc[n+]([O-])cc1)=N/O
inactive: [1] 33.5% | [2] 27.3% | [3] 15.2% | [4] 13.5% | [5] 13.6% | [6] 20.5%

c1ccc(NN=Nc2ncnc3nc[nH]c23)cc1
inactive: [1] 3.35% | [2] 5.9% | [3] -2.2% | [4] -11.8% | [5] 7.7% | [6] 2.7%

CCOC(C)(Cc1ccccc1[N+](=O)[O-])OCC
inactive: [1] 11.4% | [2] 4.3% | [3] -4.05% | [4] 2.5% | [5] -3.6% | [6] 18.5%

Cc1ccc([N+](=O)[O-])cc1NS(=O)(=O)c1cc(Cl)c(Cl)cc1Cl
inactive: [1] 19.8% | [2] 36.6% | [3] 49.2% | [4] -8.5% | [5] 1.2% | [6] 61.2%

C/C=C/C#C/C=C1/C=CC(=O)O1
inactive: [1] -5.95% | [2] -1.35% | [3] -7.2% | [4] 37.1% | [5] 34.2% | [6] 10.1%
